Screening data deposited in PubChem BioAssay by The Scripps Research Institute Molecular Screening Center.
FBW7 act: activators of human E3 ligase FBW7; Q969H0; AlphaScreen FBW7–phospho-cyclin E peptide binding, activator screen; normalized activity (activation), % at 26.1 µM; 650,000 tested, 0.13% active; in the data active = normalized activity above about 1.9%;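 also: purified mutant Fbw7 with reduced substrate affinity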
Target sequence (Q969H0 whole entry, looked up): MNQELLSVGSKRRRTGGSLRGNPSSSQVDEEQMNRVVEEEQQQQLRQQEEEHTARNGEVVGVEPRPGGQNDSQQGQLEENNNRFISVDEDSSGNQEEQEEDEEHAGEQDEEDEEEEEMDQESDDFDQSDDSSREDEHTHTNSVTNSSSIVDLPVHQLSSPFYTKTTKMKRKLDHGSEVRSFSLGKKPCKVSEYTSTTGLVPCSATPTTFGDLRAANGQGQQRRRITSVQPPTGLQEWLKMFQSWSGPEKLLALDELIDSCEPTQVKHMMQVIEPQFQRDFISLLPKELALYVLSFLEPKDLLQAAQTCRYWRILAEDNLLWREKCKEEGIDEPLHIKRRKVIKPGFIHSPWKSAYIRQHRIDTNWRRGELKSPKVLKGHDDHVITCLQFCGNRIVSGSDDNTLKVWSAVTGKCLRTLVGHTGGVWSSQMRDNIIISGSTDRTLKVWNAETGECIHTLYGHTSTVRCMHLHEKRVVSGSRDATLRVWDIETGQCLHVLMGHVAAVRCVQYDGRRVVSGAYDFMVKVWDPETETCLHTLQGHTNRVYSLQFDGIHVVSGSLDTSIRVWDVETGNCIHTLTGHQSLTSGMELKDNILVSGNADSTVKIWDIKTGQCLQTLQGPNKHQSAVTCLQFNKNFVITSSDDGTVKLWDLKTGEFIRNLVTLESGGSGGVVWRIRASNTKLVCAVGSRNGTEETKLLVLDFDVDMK
GPR151 activ: activates the human receptor GPR151; Q8TDV0; 650,000 tested, 1% active; activation, % at 11.2 µM; AID 1508602; PathHunter beta-arrestin GPR151 cells, luminescence; in the data active = activation above about 4.9%
TEAD-YAP inh: TEAD-YAP interaction inhibition; HEK-TIYL cells, TEAD-Gal4/YAP UAS-luciferase luminescence; inhibition, % at 9.12 µM; 640,000 tested, 1.4% active; AID 1259422; in the data active = inhibition above about 32%
MITF inh: blocks human microphthalmia-associated transcription factor; O75030; AlphaScreen MITF homodimerization, bead proximity signal; inhibition, % at 2.6 µM; 650,000 tested, 0.91% active; in the data active = inhibition above about 50%
MITF inh conf: human MITF inhibition, confirmation | shares compounds with MITF inh | AlphaScreen MITF homodimerization, biotin/His-MITF beads | inhibition, % at 2.6 µM | 4,700 tested, 16% active | AID 1259372;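 active = inhibition above a cutoff derived from the DMSO control wells, cut at about 28% in these data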;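 also: inhibitors lower the bead chemiluminescence by keeping MITF from dimerizing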
AlphaScreen DR: counter-screen: compounds optically interfering with AlphaScreen; shares compounds with MITF inh; AlphaScreen optical interference counterscreen, cell-free; IC50, µM; 480 tested, 6% active; AID 1259373; call rule not given here
AlphaScreen intf2: AlphaScreen optical interference, counter-screen | shares compounds with MITF inh | LysRS AlphaScreen counterscreen, signal interference, triplicate | inhibition, % at 2.6 µM | 4,700 tested, 7.6% active | AID 1259376;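 active = inhibition above a cutoff derived from the DMSO control wells, cut at about 30% in these data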
Of the large screens only hits and unclear results are named; the others gave an inactive call (follow-up assays come after a bar, where shown). Compounds with a hit are over-represented: about 3.4% of the library has one in this group of screens.

O=C(N/N=C/c1ccccn1)C1=NNC(=O)C1CCO (configuration not stated)	MITF inh 65 | MITF inh conf 31 | AlphaScreen intf2 96
CCc1ccc(C(=O)NC(C(=O)NCC2CCCO2)C(C)C)cc1 (configuration not stated)	MITF inh 67 | MITF inh conf inactive | AlphaScreen intf2 inactive
CCN(CC)C(=O)C1CCCN(Cc2ccc(C)cc2)C1 (configuration not stated)	none
CC(=O)Nc1ccc(NC(=O)Cc2ccc(Br)cc2)cc1	MITF inh 58 | MITF inh conf inactive | AlphaScreen intf2 inactive
COC(=O)c1c(NC(=O)c2ccc([N+](=O)[O-])o2)sc(Cc2ccc3c(c2)OCO3)c1C	MITF inh 54.8 | MITF inh conf 46.7 | AlphaScreen DR inactive | AlphaScreen intf2 inactive
COC(=O)c1cc(COC(=O)c2cnccn2)oc1C	none
COc1cc(CN2CCN(Cc3ccc(F)cc3)CC2)cc(OC)c1OC	MITF inh 83.6 | MITF inh conf inactive | AlphaScreen intf2 inactive
CCOC(=O)CC(=O)CSc1nc2ccsc2c(=O)n1Cc1ccc(OC)cc1	none
COc1cc(Nc2nc(Nc3ccccc3)c3ncn(-c4ccccc4)c3n2)cc(OC)c1OC	none
CC1CN(CCOCCOc2ccccc2-c2ccccc2)CC(C)O1 (configuration not stated)	MITF inh 72 | MITF inh conf inactive | AlphaScreen intf2 inactive
CC(=O)Nc1ccc(-c2cn3c4c(sc3n2)CCCC4)cc1	none
N#CC(C#N)C(C#N)(C#N)C1CCCCC1=O (configuration not stated)	none
CC(C)(C)n1nnnc1C(c1cccs1)N1CCN(Cc2ccc3c(c2)OCO3)CC1 (configuration not stated)	MITF inh 78.5 | MITF inh conf inactive | AlphaScreen intf2 inactive
Cc1cc(C(=O)N2CCC(c3nc4ccccc4s3)CC2)nn1C	none
Cc1ccc(Cl)cc1NC(=O)CN(c1ccc(Cl)cc1)S(C)(=O)=O	none
c1ccc(CN2CCC(NCc3c[nH]c4ccccc34)CC2)cc1	MITF inh 62 | MITF inh conf inactive | AlphaScreen intf2 inactive
C=CCSc1nnc2c(n1)OC1(CCCC1)Nc1ccccc1-2	none
CCc1cccc(NC(=O)Cn2nc(C)n3cccc3c2=O)c1	none
CN1CCN(C(=O)c2ccc(-c3nc(Nc4ccccc4)c4ncn(C5CCCCC5)c4n3)cc2)CC1	MITF inh 75.4 | MITF inh conf 40.5 | AlphaScreen DR inactive | AlphaScreen intf2 inactive
O=C(NCC(=O)N1CCC(Cn2cnc3ccccc32)CC1)c1ccccc1	MITF inh 56 | MITF inh conf inactive | AlphaScreen intf2 inactive
OCCCNc1ccc2ncc(-c3ccccc3Cl)n2n1	MITF inh 85 | MITF inh conf inactive | AlphaScreen intf2 inactive
Cc1cc(NCc2ccccc2F)n2ncnc2n1	MITF inh 51.4 | MITF inh conf inactive | AlphaScreen intf2 inactive
CN(CCc1ccccn1)C(=O)COc1ccc2ccccc2c1	MITF inh 84 | MITF inh conf inactive | AlphaScreen intf2 inactive
COc1ccccc1-c1nnc2sc(-c3cc(OC)c(OC)c(OC)c3)nn12	none
COc1ccc(OC)c(CN2CCC(N3CCCC(C)C3)CC2)c1 (configuration not stated)	MITF inh 50.7 | MITF inh conf inactive | AlphaScreen intf2 inactive
O=C1N(CC2CC2)CCN1c1ccc(C(F)(F)F)cn1	MITF inh 55 | MITF inh conf inactive | AlphaScreen intf2 inactive
COc1ccc(OC)c(CN2CCN(CC3CC=CCC3)CC2)c1 (configuration not stated)	MITF inh 54 | MITF inh conf inactive | AlphaScreen intf2 inactive
O=S(=O)(c1ccc(C(F)(F)F)cc1)N1CCC(c2nc3ccccc3[nH]2)CC1	none
CCC(C)c1ccccc1OCCCN1CCN(C)CC1 (configuration not stated)	MITF inh 59.7 | MITF inh conf inactive | AlphaScreen intf2 inactive
CCc1ccc(CN2CCN(C(=O)c3ccco3)CC2)cc1	MITF inh 51 | MITF inh conf inactive | AlphaScreen intf2 inactive
COC(=O)c1c(NC(=O)c2ccc3c(c2)OCO3)sc(C)c1C	none
CCOC(=O)CCCCC(=O)c1c(C)n(C(=O)c2ccco2)c(=O)n1C(=O)c1ccco1	MITF inh 99.1 | MITF inh conf 101.7 | AlphaScreen intf2 80.3
COc1ccc(CN2CCN(Cc3ccccc3C(F)(F)F)CC2)c(OC)c1	MITF inh 78 | MITF inh conf inactive | AlphaScreen intf2 inactive
O=C1C=C(Cc2ccc(F)cc2)C(=O)c2ccccc21	none
